Results published in PubChem BioAssay (NCATS).
Results filed as inconclusive are left out. Activity calls are given as the source filed them. The call rests on the fitted dose curve; in most records, active means well fitted curve in the direction sought with a large enough effect; inconclusive means small, poorly fitted or top-dose-only effect, or another doubt; inactive means no such curve, though single readings can be large or run the other way.

Molecular target: Thioredoxin reductase 1, cytoplasmic (Rattus norvegicus) (UniProt O89049)
Sequence (O89049 whole entry, looked up): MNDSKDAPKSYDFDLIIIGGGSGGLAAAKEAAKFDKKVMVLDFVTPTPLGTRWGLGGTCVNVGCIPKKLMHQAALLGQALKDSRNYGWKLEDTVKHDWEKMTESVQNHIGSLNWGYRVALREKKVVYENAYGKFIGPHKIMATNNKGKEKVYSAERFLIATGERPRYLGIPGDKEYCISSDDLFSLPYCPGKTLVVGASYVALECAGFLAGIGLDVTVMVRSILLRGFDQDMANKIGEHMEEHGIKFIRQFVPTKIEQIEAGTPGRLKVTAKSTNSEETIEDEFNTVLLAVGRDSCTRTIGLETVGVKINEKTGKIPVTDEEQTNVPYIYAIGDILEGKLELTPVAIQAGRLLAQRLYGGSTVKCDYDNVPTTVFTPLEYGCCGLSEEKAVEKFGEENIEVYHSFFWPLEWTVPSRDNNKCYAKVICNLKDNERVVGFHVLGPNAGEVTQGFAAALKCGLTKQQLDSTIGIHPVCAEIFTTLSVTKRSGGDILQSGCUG
Assay: qHTS Assay for Substrates of Mammalian Selenoprotein Thioredoxin Reductase 1 (TrxR1) (AID 488772);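 further: 0% is about no effect; a drop in NADPH fluorescence below the no-compound background marks a TrxR1 substrate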
Conditions: purified TrxR1, NADPH consumption substrate assay; series mostly up to 57.1 µM; activity change, negative = NADPH consumption: at the top concentration
Text: The selenoprotein thioredoxin reductase (TrxR; EC 1.8.1.9) is a FAD containing homodimeric pyridine nucleotide-disulfide oxidoreductase with many cellular roles. Together with NADPH and its prime substrate thioredoxin (Trx), the enzyme forms the core of the Trx system. The mammalian Trx system exerts a wide spectrum of functions including redox regulation, antioxidant defense, regulation of transcription factors as well as support of cell growth and replication. Many of these functions involve the reduction of Trx, which may subsequently reduce a number of different substrates including ribonucleotide reductase, peroxiredoxins or NFkB. Mammalian TrxR itself also has a broad substrate specificity, reducing both protein and non-protein substrates, including low molecular weight compounds such as dehydroascorbate, lipoic acid, ubiquinone, and juglone. In addition, several drugs in clinical use for anticancer treatment are indeed known to target TrxR1.
This BioAssay is a validation of an NADPH fluorescence-based, dual-purpose qHTS rTrxR1 assay designed to find potential inhibitors and substrates of rTrxR1. For this particular BioAssay, actives are potential substrates. See related BioAssay for inhibitors data deposition.
Assay protocol: 2 uL of reagents (buffer in column 4 as negative control and 90 nM rTrxR1 in columns 1-3 and 5-48) were dispensed into Greiner black solid-bottom 1,536-well assay plates, followed by 1 uL of NADPH (400 uM final concentration) to each well. The plates were centrifuged at 1000 rpm for 15 seconds and subsequently incubated for 5 min at room temperature (~22 deg C) to allow for rTrxR1 reduction. Compounds (23 nL) were then transferred via Kalypsys pin tool equipped with 1536-pin array (10 nL slotted pins, V&P Scientific, San Diego, CA). In addition, a duplicate 2-fold serial dilution of the control compounds auranofin, a known gold-based TrxR1 inhibitor, and juglone (5-hydroxy-1,4-naphthoquinone), a natural TrxR1 substrate, were pin-transferred to columns 2 and 3, respectively. After incubation for 15 min at room temperature (~22 deg C), 1 uL of selenite (400 uM final concentration) were dispensed to each well. The plate was immediately transferred to a ViewLux high-throughput CCD imager (PerkinElmer), wherein kinetic measurements of NADPH fluorescence (Ex 340 nm, Em 450 nm) were acquired (8 minute kinetic read, see Table 1). Read 1 was utilized to assess the capacity of a compound to serve as an rTrxR1 substrate, i.e. a decrease in NADPH fluorescence compared to the no-compound background is an indication of a substrate behavior for that particular compound. For inhibitory activity of a compound, delta values, computed as the difference in fluorescence intensity between the first and last reads of an 8-minute time kinetic window, were used. All reagents were diluted in an assay buffer consisting of 50 mM Tris-HCl, pH 7.5, 2 mM EDTA, and 0.01% Tween-20.
Throughout the screen, reagent bottle and all liquid lines were made light-tight to minimize reagent degradation. All screening operations were performed on a fully integrated robotic system (Kalypsys, San Diego, CA) containing one RX-130 and two RX-90 anthropomorphic robotic arms (Staubli, Duncan, SC). Library plates were screened starting from the lowest and proceeding to the highest concentration, and a 'double-pinning' step of the highest concentration was required to access higher concentrations of compounds. Vehicle-only plates, with DMSO being pin-transferred to the columns 5-48, were inserted uniformly at the beginning and the end of each library in order to monitor and record any shifts in the background, which can be affected by reagent dispensers or loss in enzyme activity over time. Screening data were corrected, normalized, and concentration-effect relationships were derived by using publicly-available curve fitting algorithms developed in-house (http://ncgc.nih.gov/pub/openhts).

Compound | activity change, negative = NADPH consumption
C[C@H](Cc1ccc2c(c1)OC(C(=O)O)(C(=O)O)O2)NC[C@H](O)c1cccc(Cl)c1 | -10% (inactive)
COc1ccc2c(c1O)-c1cccc3c1[C@@H](C2)N(C)CC3 | -2.13% (inactive)
NC(=O)c1ccc(OCC(O)CN2CC=C(c3ccc(F)cc3)CC2)cc1 (stereo not given) | 1.63% (inactive)
CN1C2CCC1CC(OC(c1ccccc1)c1ccccc1N)C2 (stereo not given) | -8.05% (inactive)
C#CCN[C@H](C)Cc1ccccc1 | -5.64% (inactive)
CN(C(=O)Cc1ccc(Cl)c(Cl)c1)C(CN1CCCC1)c1cccc(OCC(=O)O)c1 (stereo not given) | -6.99% (inactive)
CC(C)[C@@]1(NC(=O)[C@@H]2C[C@@H]3c4cccc5[nH]cc(c45)C[C@H]3N(C)C2)O[C@@]2(O)[C@@H]3CCCN3C(=O)[C@H](Cc3ccccc3)N2C1=O | -1.66% (inactive)
Oc1ccc2c3c1O[C@H]1c4oc5ccccc5c4C[C@@]4(O)C(C2)N(CC2CC2)CCC314 (stereo not given in full) | -8.09% (inactive)
CCCN(CCC)C1Cc2cc(OC)c(OC)cc2C1 | 0.285% (inactive)
CCOC(=O)c1ncn2c1[C@@H]1CCCN1C(=O)c1cc(OC)ccc1-2 | -5.29% (inactive)
c1ccc2cc(CC3=NCCN3)ccc2c1 | -12.8% (inactive)
N[C@@H](Cn1ccc(=O)[nH]c1=O)C(=O)O | -4.4% (inactive)
N#CCCN | -9.09% (inactive)
CCn1cnc2c(Nc3cccc(Cl)c3)nc(N[C@@H]3CCCC[C@@H]3N)nc21 | -1.69% (inactive)
NC(N)=NOCC[C@H](N)C(=O)O | 1.39% (inactive)
CN1CC[C@@]2(C)c3cc(OC(=O)Nc4ccccc4)ccc3N(C)[C@@H]12 | -5.01% (inactive)
O=S1(=O)N(CCN2CC=C(c3c[nH]c4cc(F)ccc34)CC2)c2cccc3c2N1CCC3 | -1.68% (inactive)
NCCc1ccc(S(=O)(=O)F)cc1 | -1.09% (inactive)
CC(C)NP(=O)(NC(C)C)OP(=O)(NC(C)C)NC(C)C | -2.47% (inactive)
COC(=O)N1CCN(C(=O)Cc2ccc(Cl)c(Cl)c2)C(CN2CCCC2)C1 (stereo not given) | -3.02% (inactive)

Compound | activity change, negative = NADPH consumption
NCC(O)c1cc(O)c(O)cc1F (stereo not given) | -4.86% (inactive)
C[N+]1(C)CCN(c2ccccc2)CC1 | -7.13% (inactive)
O=C1C=CC(=O)C=C1 | -13.2% (inactive)
CC(N)[C@H](O)c1ccc(O)c(O)c1 (stereo not given in full) | -9.51% (inactive)
C=CCN1C[C@@H](C)N([C@H](c2ccc(C(=O)N(CC)CC)cc2)c2cccc(OC)c2)C[C@@H]1C | -7.81% (inactive)
Clc1cc(I)cc(Cl)c1NC1=NCCN1 | -7.82% (inactive)
CCCN1CCc2cc(O)cc3c2[C@H]1Cc1ccc(O)c(O)c1-3 | -3.4% (inactive)
N[C@@H](Cn1oc(=O)[nH]c1=O)C(=O)O | -2.24% (inactive)
CN(N=O)c1cc(O)ccc1O | -4.68% (inactive)
CCCCCCCCCCCCCC(=O)O[C@@H]1[C@@H](C)[C@@]2(O)[C@@H](C=C(CO)C[C@@]3(O)C(=O)C(C)=C[C@@H]23)C2C(C)(C)[C@@]21OC(C)=O (stereo not given in full) | -15.2% (inactive)
NCCc1c[nH]c2ccc(C(N)=O)cc12 | -7.37% (inactive)
NC(=O)CI | -4.08% (inactive)
C[N+](C)(C)CC#CCOC(=O)Nc1cccc(Cl)c1 | -14.1% (inactive)
NNC(N)=O | -9.12% (inactive)
NC(Cc1cc(O)c(O)cc1O)C(=O)O (stereo not given) | -1.97% (inactive)
CC(C)(C)c1o[nH]c(=O)c1CC(N)C(=O)O (stereo not given) | -3.91% (inactive)
Ic1ccccc1CNC1C2CCN(CC2)C1C(c1ccccc1)c1ccccc1 (stereo not given) | -11.4% (inactive)
CCN(CCCl)Cc1ccccc1Br | -4.86% (inactive)
NNC(=O)c1ccc(O)cc1 | -6.19% (inactive)
CC(N)c1cccc(Cl)c1Cl (stereo not given) | 3.31% (inactive)
